Source: PubChem BioAssay
INS-1E GSIS act – primary screen for activators of insulin secretion dependent on glucose, INS-1E cells, GLuc reporter luminescence. INS-1E GLuc reporter insulin secretion, 2-3 h. activation, % at 16.6 µM. 370,000 compounds, 0.61% hits;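 active = lowest replicate activation of at least 40%, so every replicate reaches that level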;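 also: 0% = median of neutral control wells and 100% = median of IBMX positive control wells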
Vif imaging – HIV Vif inhibition. HEK293T cells, Vif self-association by quenched fluorescence, imaging, 24 h. inhibition, % at 7.49 µM. 340,000 compounds, 0.35% hits. AID 602346; in the data active = inhibition above about 50%, passing the limit was not always enough
Bfl-1 A1 inh – inhibitors of the anti-apoptotic protein A1, read as caspase activation; MEF A1-2A-BIM cells, Caspase-Glo 3/7 luminescence, 3 h; percent of clofoctol response, vehicle zero; caspase activation, % (test concentration not listed); 330,000 compounds, 0.066% hits;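 active = over half of replicate activation scores above 10%, or exactly half above 10 with the replicate mean above 10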
dFosB act – enhances mouse delta FosB homodimer DNA binding. P13346. purified delta FosB, TAMRA-CDK5 oligo fluorescence polarization; percent of positive-control signal above neutral wells. activation, % at 25 µM. 340,000 compounds, 0.99% hits. AID 493131;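 active = mean activation above about 17%, with every replicate also reaching it, limit read from the data, passing the limit was not always enough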
Target sequence (P13346 whole entry, looked up): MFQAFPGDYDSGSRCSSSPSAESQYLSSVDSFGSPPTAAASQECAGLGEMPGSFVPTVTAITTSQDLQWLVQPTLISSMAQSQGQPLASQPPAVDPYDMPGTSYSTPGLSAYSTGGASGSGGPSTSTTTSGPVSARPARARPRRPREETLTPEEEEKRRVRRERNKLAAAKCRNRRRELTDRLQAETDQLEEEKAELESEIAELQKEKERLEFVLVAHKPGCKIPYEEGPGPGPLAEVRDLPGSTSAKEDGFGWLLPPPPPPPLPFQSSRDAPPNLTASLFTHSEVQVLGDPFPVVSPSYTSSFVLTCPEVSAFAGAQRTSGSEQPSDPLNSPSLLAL
Neddylation inh – blocks human cullin neddylation. P61081+Q13564. TR-FRET cullin neddylation, biochemical. inhibition, % at 25 µM. 360,000 compounds, 0.58% hits. AID 651699; in the data active = inhibition above about 36%
* = called active by the depositor; / = no result shown. Only some compounds are listed: those with a hit (about 1.9% of all), similar ones and a draw of the others.

SMILES	INS-1E GSIS act	Vif imaging	Bfl-1 A1 inh	dFosB act	Neddylation inh
O=C(O)[C@H]1[C@H](CO)[C@H]2Cn3c(ccc(-c4ccc(F)cc4)c3=O)[C@@H]1N2CC1CCCCC1	1	/	/	/	/
CC(C)NC(=O)N1[C@@H]2c3ccc(-c4cccc(C(=O)N(C)C)c4)c(=O)n3C[C@H]1[C@H](CO)[C@H]2C(=O)O	18	/	/	/	/
CCn1c(=O)cc(OCC(=O)N2CCN(Cc3ccc4c(c3)OCO4)CC2)c2ccccc21	/	67*	1	-4	5
COc1ccc(/C=N\N=C(N)N)cc1	6	-1	0	4	-24
CC(=O)N1C[C@@H]2N[C@H](C1)C2c1ccccc1 (stereo not given in full)	-2	/	/	/	/
COC1C(O)C(C)OC(OC2C(Oc3cccc4c(O)c5c(=O)oc6ccc(C)c7c(=O)oc(c34)c5c67)OC(C)C(O)C2O)C1O (stereo not given)	6	51*	/	13	40*
CCOC(=O)c1c(/N=C/c2c(O)n(-c3ccc(F)cc3)c(=S)[nH]c2=O)sc2c1CCCC2	75*	-2	0	-5	1
CCC1CN2CCc3cc(OC)c(OC)cc3C2CC1CC1NCCc2c1[nH]c1ccc(O)cc21 (stereo not given)	-7	-4	/	29*	-4
CCn1c(O)c(C=Nc2ccc(S(N)(=O)=O)cc2)c(=O)n(CC)c1=S	/	5	1	19*	-94
O=C(O)[C@@H]1[C@@H](CO)[C@@H]2Cn3c(ccc(-c4ccncc4)c3=O)[C@H]1N2C(=O)C1CC1	4	/	/	/	/
Cc1[nH]c2ccccc2c1CCNCc1cccnc1	48*	2	1	1	-1
CCN(CC)C(=O)c1ccc(NC(=O)c2cccc(C(F)(F)F)c2)cc1	-3	6	0	-2	-1
CCOC(=O)c1ccc(N=Cc2c(O)n(-c3ccccc3F)c(=S)[nH]c2=O)cc1	1	-5	1	14	-52
CCN(CCCl)c1cc(CN(C)C)cc(NC(=O)c2ccc(C(=O)Nc3cc(CN(C)C)cc(N(CC)CCCl)c3)cc2)c1	19	5	/	38*	3
O=[N+]([O-])c1ccc(N(CCO)CCO)c2c1no[n+]2[O-]	/	61*	/	/	-6
COc1nc(NC(C)C)nc(NC(C)C)n1	69*	-6	-1	1	0
CCOc1cc2c(cc1OCC)-n1cccc1C(c1ccc(F)cc1)NC2 (stereo not given)	-15	-6	0	-2	-3
CC(=O)N1C[C@@H]2C(c3ccc(Br)cc3)[C@H](C1)N2CC1CC1 (stereo not given in full)	9	/	/	/	/
COc1cc2c(cc1O)CC1c3c(cc(O)c(OC)c3-2)CCN1C (stereo not given)	-1	4	0	-5	43*
COC(=O)[C@H]1[C@H](CO)[C@H]2Cn3c(ccc(-c4ccncc4)c3=O)[C@@H]1N2CCc1ccccc1	8	/	/	/	/
CS(=O)(=O)N1C[C@@H]2C(c3ccc(Br)cc3)[C@H](C1)N2CC1CC1 (stereo not given in full)	3	/	/	/	/
C=C1C(=O)O[C@@H]2C[C@@H](C)[C@@H]3C4OC4C(=O)[C@@]3(C)[C@@H](O)[C@H]12 (stereo not given in full)	-32	41*	0	-1	-8
CC1CCC(C(C)C)C(OC(=O)Cn2c(COc3ccccc3)[n+](C)c3ccccc32)C1 (stereo not given)	154*	-5	1	0	2
O=P(NC(c1ccccc1)c1ccccc1)(Oc1ccccc1)Oc1ccccc1	40*	-15	0	-10	-8
O=C1CNC[C@@H]2[C@@H](c3ccc(Br)cc3)[C@@H](CO)N12	2	/	/	/	/
Cc1ccc(-c2cc(-c3ccc(C)cc3)[n+](-c3ccc(C(=O)O)cc3)c(-c3ccc(C)cc3)c2)cc1	-6	-14	1	-6	36*
Cn1c(=O)c2c(nc(N/N=C/c3c(O)n(C4CCCCC4)c(=S)[nH]c3=O)n2C)n(C)c1=O	-6	-9	1	-15	42*
Cc1ccc2c(C)c3ccc4ccccc4c3c[n+]2c1	/	-18	/	-56	64*
COc1cc(C2c3cc4c(cc3CC3COC(=O)C32)OCO4)cc(OC)c1OC (stereo not given)	/	87*	/	5	-6
